# Data as given in PubChem BioAssay (Tox21).
# “And” between values parts separate entries of the source, which are not always exact repeats. Equal entries are not always repeated. Results filed as inconclusive are left out. A call without a number means that no potency is given here. A number with no mark means an inactive call. The source made the active and inactive calls. Calls follow the shape of the dose curve; as a rule, active = well fitted curve in the direction sought with a large enough effect in the repeat runs; inconclusive = weak or mixed curves; inactive = no such curve, though single readings can be large; an effect the other way counts as inactive or inconclusive.
# What was measured:
# [1] = A CellTox Green Cytotoxicity Assay to monitor cytotoxicity in HEK293 cells - 40 hour (AID 1224871); also: nearly all actives have a fitted effect of over 45% in size; also: potency is read from the fitted curve at half-maximal effect
# Outline: (§1)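 Fluorescence intensity, read at 0, 8, 16, 24, 32 and 40 h of compound treatment, reflected dye binding to DNA of dead HEK293 cells; compounds (23 nL, DMSO) were added 5 h after plating cells with reagent.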
# [2] = qHTS RealTime-Glo MT Cell Viability Assay in HepG2 cells - 8 hour (AID 1224873); also: nearly all actives have a fitted effect of over 55% in size; also: potency is read from the fitted curve at half-maximal effect
# Outline: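 HepG2 cells mixed with RealTime-Glo MT reagents (NanoLuc plus cell-permeant prosubstrate) were seeded at 600 cells/well, incubated 5 h at 37 C/5% CO2, then pinned with compounds in DMSO; nonlytic luminescence tracked viability during 40 h treatment.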
# [3] = qHTS RealTime-Glo MT Cell Viability Assay in HEK293 cells - 40 hour (AID 1224874); details: RealTime-Glo luminescence; max response: stronger effect = lower value; also: nearly all actives have a fitted effect of over 50% in size; also: potency is read from the fitted curve at half-maximal effect
# Outline: (§2)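 Viable HEK293 cells reduce a cell-permeant prosubstrate; the product diffuses out and is consumed by NanoLuc in the medium to give light. Compounds went in after a 5 h incubation and plates were read over the treatment course.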
# [4] = A CellTox Green Cytotoxicity Assay to monitor cytotoxicity in HEK293 cells - 24 hour (AID 1224875); also: nearly all actives have a fitted effect of over 45% in size; also: potency is read from the fitted curve at half-maximal effect
# Outline: as §1
# [5] = A CellTox Green Cytotoxicity Assay to monitor cytotoxicity in HepG2 cells - 16 hour (AID 1224876); also: nearly all actives have a fitted effect of over 45% in size; also: potency is read from the fitted curve at half-maximal effect
# Outline: (§3)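 Using 1536-well format, dye-containing HepG2 suspension was seeded, allowed 5 h at 37 C/5% CO2, dosed by pintool with compounds, positive and negative controls, and imaged for fluorescence across 40 h.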
# [6] = qHTS RealTime-Glo MT Cell Viability Assay in HepG2 cells - 32 hour (AID 1224877); also: nearly all actives have a fitted effect of over 55% in size; also: potency is read from the fitted curve at half-maximal effect
# Outline: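 Compound treatment began 5 h after plating HepG2 cells (600/well) with NanoLuc luciferase and prosubstrate. Plates stayed at 37 C for 40 h; luminescence was captured at six time points, 0 h through 40 h.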
# [7] = A CellTox Green Cytotoxicity Assay to monitor cytotoxicity in HepG2 cells - 24 hour (AID 1224878); also: nearly all actives have a fitted effect of over 45% in size; also: potency is read from the fitted curve at half-maximal effect
# Outline: as §3
# [8] = A CellTox Green Cytotoxicity Assay to monitor cytotoxicity in HepG2 cells - 40 hour (AID 1224879); also: nearly all actives have a fitted effect of over 40% in size; also: potency is read from the fitted curve at half-maximal effect
# Outline: as §3
# [9] = qHTS RealTime-Glo MT Cell Viability Assay in HEK293 cells - 0 hour (AID 1224880)
# Outline: as §2
# [10] = qHTS RealTime-Glo MT Cell Viability Assay in HEK293 cells - 16 hour (AID 1224872); also: nearly all actives have a fitted effect of over 50% in size; also: potency is read from the fitted curve at half-maximal effect
# Outline: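 Quantitative high-throughput screen of the Tox21 10K library in HEK293: cells and RealTime-Glo reagents plated together, compound added at 5 h, luminescence monitored through 40 h at 37 C.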
SMILES,Potency [1],Potency [2],max response [3],Potency [4],Potency [5],Potency [6],Potency [7],Potency [8],Potency [9],Potency [10],Potency [3]
c1ccc2c(c1)cc1ccc3cccc4ccc2c1c34,inactive,inactive,-10.6%,inactive,inactive,inactive,inactive,7.05 µM (active),inactive,,
CC[C@]1(O)CC[C@H]2[C@@H]3CCC4=CCCC[C@@H]4[C@H]3CC[C@@]21C,inactive,,,inactive,inactive,inactive,inactive,23.9 µM (active),inactive,inactive,
Brc1cccc(-c2ccccc2)c1,39.2 µM (active),,-11.2%,,inactive,inactive,inactive,inactive,,inactive,
CO/N=C(/C1=NOCCO1)c1ccccc1Oc1ncnc(Oc2ccccc2Cl)c1F,inactive,,,inactive,inactive,,inactive,inactive,,inactive,
C#CCC1=C(C)C(OC(=O)C2C(C=C(C)C)C2(C)C)CC1=O (centres undefined),inactive,inactive,,inactive,inactive,inactive,inactive,inactive,inactive,,
CNC(=O)CSP(=O)(OC)OC,inactive,,5.27%,inactive,inactive,inactive,,inactive,inactive,inactive,
C1=CCC=C1,inactive,,,inactive,inactive,,inactive,inactive,inactive,inactive,
CCC(C)Br (centres undefined),inactive,,,inactive,inactive,inactive,inactive,inactive,inactive,inactive,
Brc1ccc(Oc2ccc(Br)cc2Br)c(Br)c1,inactive,inactive,,inactive,inactive,inactive,inactive,inactive,,,49 µM (active)
Oc1cc(Cl)c(Cl)c(Cl)c1Cl,inactive,inactive,,inactive,inactive,inactive,inactive,,inactive,,47.8 µM (active)
CCCCCCCc1ccc(O)cc1,43.6 µM (active),,,43.6 µM (active),21.9 µM (active),inactive,21.9 µM (active),21.9 µM (active),inactive,11 µM (active),21.9 µM (active)
CC(=O)[O-].CC(=O)[O-].O.O.O.[Pb+2],inactive,inactive,-1.15%,inactive,inactive,inactive,inactive,inactive,,,
CC(C)C(Nc1ccc(C(F)(F)F)cc1Cl)C(=O)OC(C#N)c1cccc(Oc2ccccc2)c1 (centres undefined),inactive,inactive,,inactive,inactive,inactive,inactive,inactive,,,
O=C(N[C@@H]1N=C(c2ccccc2F)c2cccc3c2N(CC3)C1=O)c1cc2ccccc2[nH]1,6.01 µM (active),,,5.35 µM (active),21.3 µM (active),,21.3 µM (active),9.52 µM (active),inactive,inactive,
ClC1=C(Cl)[C@]2(Cl)[C@@H]3[C@H]4C[C@H]([C@@H]5O[C@H]45)[C@@H]3[C@@]1(Cl)C2(Cl)Cl,inactive,,,inactive,inactive,inactive,inactive,inactive,inactive,inactive,
O=S1(=O)OCC2C(CO1)C1(Cl)C(Cl)=C(Cl)C2(Cl)C1(Cl)Cl (centres undefined),49 µM (active),,,inactive,inactive,,,,inactive,19.5 µM (active),21.9 µM (active)
Clc1ccc(C(Cl)(Cl)Cl)cc1Cl,33.9 µM (active),,,33.9 µM (active),47.9 µM (active),,47.9 µM (active),47.9 µM (active),inactive,33.9 µM (active),33.9 µM (active)
CSC(C)(C)/C=N/O,inactive,,,inactive,inactive,inactive,,inactive,inactive,inactive,
ClC1=C(Cl)[C@]2(Cl)[C@H]3[C@H]([C@@H]4C=C[C@H]3C4)[C@@]1(Cl)C2(Cl)Cl,54.9 µM (active) and 49 µM (active),,,48.9 µM (active) and 49 µM (active),54.9 µM (active),,,54.9 µM (active),inactive,43.6 µM (active) and 38.9 µM (active),
CSSC,inactive,,,inactive,inactive,inactive,,7.86 µM (active),inactive,inactive,
S=C=Nc1ccccc1,inactive,,-7.14%,inactive,inactive,inactive,,inactive,inactive,inactive,
CC(C)Br,inactive,inactive,-13.8%,inactive,inactive,inactive,inactive,inactive,inactive,,
CCN1CCC2(CC1)COc1cc3c(cc12)N(C(=O)c1ccc(-c2ccc(-c4nnc(C)o4)cc2C)cc1)CC3,40.3 µM (active),,,50.7 µM (active),50.7 µM (active),45.2 µM (active),,45.2 µM (active),,18 µM (active),
O=[N+]([O-])c1ccc(Cl)c(Cl)c1Cl,34.2 µM (active),,-8.94%,24.2 µM (active),inactive,inactive,,inactive,,inactive,
CCC(OC(C)=O)C(CC(C)NC)(c1ccccc1)c1ccccc1 (centres undefined),62.2 µM (active),,,,62.2 µM (active),62.2 µM (active),55.4 µM (active),55.4 µM (active),,49.4 µM (active),49.4 µM (active)
CC(=O)[O][Sn]([c]1ccccc1)([c]1ccccc1)[c]1ccccc1,0.219 µM (active),,,0.245 µM (active),,,,,,0.049 µM (active),
C#CCO,inactive,,,inactive,inactive,inactive,inactive,inactive,,inactive,

SMILES,Potency [1],Potency [2],max response [3],Potency [4],Potency [5],Potency [6],Potency [7],Potency [8],Potency [9],Potency [10],Potency [3]
CO/N=C(\C(=O)OC)c1ccccc1CO/N=C(\C)c1cccc(C(F)(F)F)c1,6.92 µM (active),inactive,,inactive,inactive,inactive,inactive,inactive,inactive,,6.16 µM (active)
COC(=O)C(C)N(C(=O)c1ccco1)c1c(C)cccc1C (centres undefined),inactive,,-12.7%,inactive,inactive,inactive,,,inactive,inactive,
Nc1ccccc1-c1ccccc1,,,,,inactive,inactive,inactive,inactive,,inactive,
O=[N+]([O-])C(Br)Br,,inactive,,,inactive,inactive,inactive,,inactive,55 µM (active),55 µM (active)
CC(C)[C@@H](Nc1ccc(C(F)(F)F)cc1Cl)C(=O)OC(C#N)c1cccc(Oc2ccccc2)c1 (some centres undefined),inactive,,,inactive,inactive,inactive,inactive,inactive,inactive,,
Cc1cc(C2CC2)nc(Nc2ccccc2)n1,,,,inactive,,,,,inactive,21.9 µM (active),21.9 µM (active)
CC(C)=CCN1CC[C@@]2(C)c3cc(O)ccc3C[C@@H]1[C@@H]2C,inactive,inactive,,inactive,inactive,inactive,,,inactive,,
CCNc1nc(NC(C)C(C)C)nc(SC)n1 (centres undefined),inactive,inactive,,inactive,inactive,inactive,inactive,inactive,inactive,,
FC(F)C(F)(F)OCC(Cn1cncn1)c1ccc(Cl)cc1Cl (centres undefined),,54.6 µM (active),,inactive,,,48.7 µM (active),48.7 µM (active),,24.4 µM (active),21.7 µM (active)
Cc1c([N+](=O)[O-])cc2c(c1[N+](=O)[O-])C(C)(C)CC2(C)C,,inactive,-1.57%,inactive,inactive,inactive,inactive,inactive,inactive,inactive,
Cc1ccc2cc3c(ccc4ccccc43)c3c2c1CC3,,inactive,6.91%,,inactive,inactive,inactive,6.93 µM (active),,inactive,
CCc1cccc(C)c1N(C(=O)CCl)[C@@H](C)COC,,,-25.5%,,49 µM (active),,49 µM (active),49 µM (active),inactive,inactive,
Oc1ccc2[nH]cc(CCCCN3CC=C(c4ccccc4)CC3)c2c1,,inactive,,inactive,inactive,inactive,19 µM (active),23.9 µM (active),inactive,9.52 µM (active),
N#Cc1c[nH]cc1-c1cccc2c1OC(F)(F)O2,inactive,,,inactive,inactive,inactive,inactive,13.8 µM (active),inactive,,6.16 µM (active)
BrCC(Br)(Br)Br,,inactive,,inactive,inactive,inactive,inactive,inactive,inactive,25.5 µM (active),45.3 µM (active)
Oc1cc(Cl)cc(Cl)c1,,,,,inactive,inactive,inactive,inactive,inactive,,
CCO/N=C(\CC)C1=C(O)CC(c2c(C)cc(C)cc2C)CC1=O (centres undefined),inactive,,,inactive,,inactive,,,,,
CC(C)c1c(CN(C)C(C)Cc2ccccc2)n(C)n(-c2ccccc2)c1=O (centres undefined),inactive,inactive,,inactive,inactive,inactive,inactive,inactive,inactive,,
C[C@]12CC[C@H]3[C@@H](CCC4=CC(=O)CC[C@@H]43)[C@@H]1CC[C@@H]2OC(=O)CCc1ccco1,,inactive,-8.1%,,inactive,inactive,,inactive,inactive,inactive,
CC1(C)[C@H](/C=C2\CCSC2=O)[C@@H]1C(=O)OCc1coc(Cc2ccccc2)c1,inactive,,,inactive,inactive,inactive,inactive,inactive,inactive,,
O=C1C[C@@H]2OCC=C3CN4CC[C@]56c7ccccc7N1[C@H]5[C@H]2[C@H]3C[C@H]46,inactive,inactive,,inactive,inactive,inactive,inactive,inactive,inactive,,
CC1(C)C(C=C(Cl)Cl)C1C(=O)OC(C#N)c1ccc(F)c(Oc2ccccc2)c1 (centres undefined),inactive,,-18.6%,inactive,inactive,inactive,inactive,inactive,inactive,,
CC(=O)C(Cl)C(=O)N(C)C (centres undefined),,inactive,3.79%,inactive,inactive,inactive,inactive,inactive,inactive,inactive,
O=S(=O)(NS(=O)(=O)C(F)(F)F)C(F)(F)F,,inactive,,inactive,,inactive,48.9 µM (active),48.9 µM (active),inactive,,1.94 µM (active)
c1ccc(Nc2ccc(Nc3ccccc3)cc2)cc1,,,,,inactive,inactive,inactive,inactive,,19.4 µM (active),19.4 µM (active)
Oc1cccc(Cl)c1Cl,inactive,,,inactive,inactive,inactive,inactive,inactive,inactive,,
O=C(NC(=O)c1ccccc1Cl)Nc1ccc(OC(F)(F)F)cc1,inactive,,,inactive,inactive,inactive,inactive,inactive,,,
